Screening data: PubChem BioAssay, several laboratories
AI-2 QS mod = Vibrio harveyi AI-2 quorum sensing modulators, primary screen, JMH597 strain, luminescence/OD600 ratio; AID 2094, 2009; 300,000 tested, 0.4% active; activity change, % at 7.5 µM; Vibrio harveyi JMH597 AI-2 luminescence/OD600 ratio, 9 h; stronger effect = lower value; strain lacks LuxN and CqsS sensors; 0 = neutral-control median; in the data active = activity change below about -75%, passing the limit was not always enough;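 note: luminescence divided by OD600 gain over 9 h not by final OD600 alone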
Efflux pump inh = inhibitors of Candida efflux pumps in yeast, primary screen, S. cerevisiae, Nile Red, multiplex. S. cerevisiae Candida pump triplex. inhibition, % at 10 µM. 330,000 tested, 0.44% active. AID 485275, 2010;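 active = plate passing quality check with inhibition over a set limit, or well fluorescence over plate mean plus 4 SD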;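 note: Nile Red retained in pooled yeast measured as flow cytometry median fluorescence; 0% = buffer negative control and 100% = Enniatin B positive control; higher means more Nile Red kept so more efflux inhibition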
ATG4B inhibitor = ATG4B protease inhibitors, primary screen, biochemical, fluorescence, uHTS. ATG4B cleavage of LC3-PLA2, NBD-HPC fluorescence, 1 h. inhibition, % at 8.33 µM. 340,000 tested, 0.51% active; in the data active = inhibition above about 40%
Target sequence (Q9Y4P1 whole entry, looked up): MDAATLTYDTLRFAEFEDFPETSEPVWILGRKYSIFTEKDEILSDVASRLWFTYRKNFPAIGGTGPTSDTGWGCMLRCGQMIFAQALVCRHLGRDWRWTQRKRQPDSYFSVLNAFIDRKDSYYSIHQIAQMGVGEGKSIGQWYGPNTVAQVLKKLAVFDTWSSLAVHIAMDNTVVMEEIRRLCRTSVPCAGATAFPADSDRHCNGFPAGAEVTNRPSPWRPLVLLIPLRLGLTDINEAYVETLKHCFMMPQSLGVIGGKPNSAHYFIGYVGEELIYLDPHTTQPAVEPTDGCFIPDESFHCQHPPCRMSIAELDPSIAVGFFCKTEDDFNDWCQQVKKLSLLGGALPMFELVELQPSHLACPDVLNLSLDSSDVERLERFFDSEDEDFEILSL
V-ATPase pHluor = regulators of yeast V-ATPase proton pumping, primary screen, pHLuorin cytosolic pH fluorescence | S. cerevisiae | response, % at 10 µM | 350,000 tested, 0.37% active; in the data active = response mostly above about 7.3%, no sharp cut-off; inactive = mostly below about 5.4%; note: actives read high
SUMO Mot1 rescue = yeast Mot1-301 growth rescue at high temperature, primary screen, SUMOylation pathway inhibitor project, S. cerevisiae, ATP luminescence, 38.5C | S. cerevisiae Mot1-301 growth rescue; percent above DMSO median, 100 means doubled | growth rescue, % at 18.8 µM | 320,000 tested, 1% active | AID 2716, 2010;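 active = every valid replicate shows activation above 250% relative to neutral control wells; inactive = the rest, any valid replicate at or below 250%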;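 note: OY570 slx delta 5 strain wells were the positive control but not used for scaling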
Cmpd fluor yeast = flagged as fluorescent in efflux inhibitor counter-screen; shares compounds with Efflux pump inh; S. cerevisiae AD/pABC3, compound fluorescence, flow cytometry; fluorescence ratio to DMSO, % at 10 µM; 1,700 tested, 4% active;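 active = fluorescence ratio to DMSO above its plate's cutoff, the plate mean ratio plus 5 SD, cut at about 210% in these data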;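 note: unstained yeast with no Nile Red so the signal is compound autofluorescence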
CaMdr1 efflux inh = inhibitors of Candida albicans Mdr1 efflux, confirmation, flow cytometry, singleplex, Cherry Pick1 set. shares compounds with Efflux pump inh. S. cerevisiae AD/CaMDR1, Nile Red efflux. inhibition, % at 10 µM. 1,700 tested, 1% active; in the data active = inhibition above about 26%;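 note: 0% = DMSO vehicle and 100% = reference inhibitor; higher means more Nile Red retained so more efflux inhibition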
Cdr2 pump inh = inhibitors of Candida albicans Cdr2 efflux pump, confirmation, S. cerevisiae AD/CaCDR2, flow cytometry, cherry pick 1, singleplex; Nile Red retention ratio vs DMSO, % at 10 µM; Nile Red retention; shares compounds with Efflux pump inh; 1,700 tested, 4% active; in the data active = Nile Red retention ratio vs DMSO above about 190%;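 note: higher ratio means more blocking of Cdr2 efflux of the dye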
Cdr1 pump inh = inhibitors of Candida albicans Cdr1 efflux pump, confirmation, S. cerevisiae AD/CaCDR1, flow cytometry, cherry pick 1, singleplex; shares compounds with Efflux pump inh; Nile Red efflux; inhibition, % at 10 µM; 1,700 tested, 1% active; AID 588522, 2011;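 active = inhibition above the screen-wide mean plus twice its standard deviation, cut at about 32% in these data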
Numbers without * were called inactive. Compounds with a hit are over-represented: about 2.5% of the library has one in this group of screens.

Results for CC1Cc2cc(S(=O)(=O)N3CCCCC3)ccc2N1C(=O)C1CCC1 (configuration not stated) ?
AI-2 QS mod: 12; Efflux pump inh: 0; ATG4B inhibitor: -5; V-ATPase pHluor: -1; SUMO Mot1 rescue: 252; Cmpd fluor yeast: 102; CaMdr1 efflux inh: 0; Cdr2 pump inh: 98; Cdr1 pump inh: 0

How did CC1(c2ccccc2Cl)NC(=O)N(CC(=O)Nc2ccc(N3CCOCC3)cc2)C1=O (configuration not stated) do in these assays?
Efflux pump inh: 0; ATG4B inhibitor: -4; V-ATPase pHluor: -1; SUMO Mot1 rescue: -3

What do the screens show for `Nc1cc2c(cc1C(=O)c1cccc(Br)c1)OCCO2`?
AI-2 QS mod: -2; Efflux pump inh: 0.6*; ATG4B inhibitor: -11; V-ATPase pHluor: 3; SUMO Mot1 rescue: 17; Cmpd fluor yeast: 100; CaMdr1 efflux inh: 0; Cdr2 pump inh: 104; Cdr1 pump inh: 0

Results for COc1ccccc1N1CCN(S(=O)(=O)CCNC(=O)C2CCCCC2)CC1 ?
AI-2 QS mod: 29; Efflux pump inh: 0; ATG4B inhibitor: -9; V-ATPase pHluor: -3; SUMO Mot1 rescue: -14

Results for Cc1cc(C)c(OCC(=O)NCC2COc3ccccc3O2)c(C)c1 (configuration not stated) ?
Efflux pump inh: 0; ATG4B inhibitor: 4; V-ATPase pHluor: -1; SUMO Mot1 rescue: -12

Results for Cc1cc(C)c2c(N)c(C(=O)NN3CC(=O)N(c4ccccc4F)CC3=O)sc2n1 ?
AI-2 QS mod: 27; Efflux pump inh: 0.8*; ATG4B inhibitor: -14; V-ATPase pHluor: 1; SUMO Mot1 rescue: 128; Cmpd fluor yeast: 94; CaMdr1 efflux inh: 0; Cdr2 pump inh: 91; Cdr1 pump inh: 0

How did COc1ccccc1N(CC(=O)Nc1ccc(Br)cc1F)S(=O)(=O)c1cccs1 do in these assays?
ATG4B inhibitor: -5; V-ATPase pHluor: -4

Results for Cc1cc(C)cc(Oc2coc3cc(O)ccc3c2=O)c1 ?
AI-2 QS mod: -13; Efflux pump inh: 0; ATG4B inhibitor: -1; V-ATPase pHluor: -3; SUMO Mot1 rescue: -4

Results for CSc1nc2ccc(S(N)(=O)=O)cc2s1 ?
AI-2 QS mod: -3; Efflux pump inh: 12*; ATG4B inhibitor: 3; V-ATPase pHluor: 0; SUMO Mot1 rescue: 4; Cmpd fluor yeast: 101; CaMdr1 efflux inh: 0; Cdr2 pump inh: 106; Cdr1 pump inh: 0

Results for COc1ccc2cc1Oc1ccc(cc1)C[C@H]1c3c(cc(OC)c4c3Oc3c(ccc5c3[C@H](C2)N(C)CC5)O4)CCN1C ?
Efflux pump inh: 4.3*; ATG4B inhibitor: 10; V-ATPase pHluor: 3; SUMO Mot1 rescue: -34; Cmpd fluor yeast: 106; CaMdr1 efflux inh: 0; Cdr2 pump inh: 108; Cdr1 pump inh: 0

Results for O=C(NN1C(=O)/C(=C/c2cc([N+](=O)[O-])ccc2O)SC1=S)c1ccccc1O ?
AI-2 QS mod: 86; Efflux pump inh: 0; SUMO Mot1 rescue: 1

What do the screens show for `CCn1c(SCC(=O)NC2CCCCC2)nnc1-c1cccs1`?
AI-2 QS mod: 7; Efflux pump inh: 0; ATG4B inhibitor: -4; V-ATPase pHluor: -2; SUMO Mot1 rescue: 52

How did C[C@]12CS(=O)(=O)C[C@H]1SC(=S)N2c1ccccc1 do in these assays?
Efflux pump inh: 0; ATG4B inhibitor: -1; V-ATPase pHluor: -1; SUMO Mot1 rescue: -6
